Consider 42 molecules from PubChem BioAssay AID527 (NMMLSC, 2006).

The nature of this experiment: S. aureus quorum sensing inhibitors, primary screen, RNAIII-GFP reporter, flow cytometry (AID 527).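 Note: 0% = AIP-stimulated control and 100% = unstimulated bacteria without AIP.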 As to conditions: S. aureus RN6390 RNAIII-GFP reporter, AIP-induced, flow cytometry 3 h, at 2 µM, stronger effect = higher value. A general note: In flow cytometry, cells or beads pass a laser one at a time.
The mark [1] stands for this setting: measured here: inhibition of GFP MFI.

Among all 24,000 compounds or so, about 65 (0.3%) were called active.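 Rule for the calls: active = share of bacteria positive for the green fluorescent reporter and its mean brightness both inhibited by 50% or more; inactive = the rest, inconclusive results apart.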 Only a selection was taken, and actives are over-represented in it overall.

Regarding `C=CCSc1nc2c(c(=O)[nH]1)C(C(C)C)C(C#N)=C(N)O2` (centres undefined), the inhibition is 2.6% (inactive). Moreover, the inhibition under setting [1] was found to be 27.2%.
On to `COc1ccc(C(=O)Nc2cccnc2)cc1C(=O)Nc1cccnc1`, for which the inhibition is 2.2% (inactive). Further, under setting [1], the inhibition is 2.6%.
Taken in the same sequence, the figures for `Cc1cc(Cl)c(S(=O)(=O)Nc2ccc3c(c2)OCCO3)cc1OCC(N)=O` were -0.7% (inactive) and -17.3%.
Turning to `CCOc1cc(/C=N/n2cnnc2)c(Br)cc1O`, the inhibition is -1.6% (inactive). In addition, the inhibition under setting [1] was -8.8%.
As to `CCOc1ccc(/C(O)=C2/C(=O)C(=O)N(Cc3cccnc3)C2c2ccc(N(C)C)cc2)c(C)c1` (centres undefined), the inhibition is -1.8% (inactive). For the same molecule, the inhibition under setting [1] stood at -3.1%.
On to `COc1cccc(CN2C(=O)CCC2(C)C(=O)NC2CCCCCC2)c1` (centres undefined), for which the inhibition was -1.4% (inactive). Further, the inhibition under setting [1] is -12.5%.
As for `Cc1ccc(S(=O)(=O)NCC(=O)N(CC(=O)NC2CCCCC2)Cc2ccco2)cc1`, the inhibition is 1% (inactive). Moreover, the inhibition under setting [1] amounted to 1.8%.
As to `COc1ccc(Cl)cc1S(=O)(=O)N1CCN(CC(=O)C(C)(C)C)CC1`, the inhibition is -2.8% (inactive). For the same molecule, the inhibition under setting [1] was -8.9%.
Taken in the same sequence, the figures for `COc1ccccc1C(=O)n1nc(-c2ccccc2)nc1N` were -0.9% (inactive) and -0.5%.
On the same counts, the results for `C=CCn1c2ccccc2c2nnc(SC(CC)C(=O)Nc3nc(C)c(C(=O)OCC)s3)nc21` (centres undefined) are 28.9% (inactive) and 48.3%.
Consider `CCOc1ccc(S(=O)(=O)n2ccnc2)c2ccccc12`, for which the inhibition was 3.6% (inactive). Moreover, the inhibition under setting [1] was 12.2%.
On the same counts, the results for `O=C(C(Cc1ccccc1)n1cccc1)N1CCN(C2CCCCC2)CC1` (centres undefined) are -0.8% (inactive) and -1.7%.
On the same counts, the results for `O=C(CC(NS(=O)(=O)c1ccc(Cl)cc1)c1ccco1)NC1CCCC1` (centres undefined) are 7.7% (inactive) and 13.1%.
In the case of `Cc1onc(-c2ccccc2)c1C(=O)N1CCOCC1`, the inhibition is 0% (inactive). For the same molecule, the inhibition under setting [1] turned out to be 3.7%.
On to `CC(=O)Oc1cc2c(C(=O)NCCN3CCOCC3)c(C)oc2c2ccccc12`, for which the inhibition was -5.9% (inactive). The inhibition under setting [1] was -9.9%.
On the same counts, the results for `CCOc1ccc(C2C(C(=O)NC)=C(C)Nc3nc4ccccc4n32)cc1OC` (centres undefined) are 2.9% (inactive) and 6.8%.
Turning to `CCCOC(=O)c1cc2ccccc2oc1=O`, the inhibition was 3.4% (inactive). Besides, the inhibition under setting [1] was 8.3%.
Turning to `CN(C(=O)C1CCOC1)c1nnc(-c2cccnc2)s1` (centres undefined), the inhibition is -2.1% (inactive). Further, under setting [1], the inhibition is 1.3%.
On to `C=CCOc1ccc(/C=N/n2cncn2)cc1OC`, for which the inhibition was 0.5% (inactive). The inhibition under setting [1] is -15.3%.
On to `COc1cccc(N2C(=O)C3CCCN3C2c2ccc(F)cc2)c1` (centres undefined), for which the inhibition is -4.7% (inactive). Moreover, the inhibition under setting [1] was -8.4%.
Taken in the same sequence, the figures for `CC1CCCCC1NC(=O)CCS(=O)(=O)c1cccc2nonc12` (centres undefined) were 4% (inactive) and 22.1%.
As to `CC(=O)NC(Cc1ccc(F)cc1)C(=O)O` (centres undefined), the inhibition is -5.3% (inactive). Moreover, the inhibition under setting [1] was -7.6%.
Consider `CCCCN(C)C(=O)c1ccc2c(c1)N(CC)C(=O)c1ccccc1S2(=O)=O`, for which the inhibition is -3% (inactive). Also, under setting [1], the inhibition is -32.6%.
In the case of `CCOC(=O)N1CCN(C(=O)c2ccc3nc4cc(Cl)ccc4c(=O)n3c2)CC1`, the inhibition is 0.6% (inactive). Under setting [1], the inhibition stood at 4.6%.
In the case of `COC(=O)c1ccc2c(=O)n(CC3CCCO3)c(=S)[nH]c2c1` (centres undefined), the inhibition is -2.1% (inactive). Moreover, the inhibition under setting [1] was 1.7%.
On the same counts, the results for `CCOCCCN1C(=O)CN(C2CCCCC2)C(=O)C1c1ccc(OCC)c(OC)c1` (centres undefined) are 0.8% (inactive) and 4.3%.
Taken in the same sequence, the figures for `O=C(NCCCN1CCN(C2CCCCC2)CC1)Nc1ccccc1C(F)(F)F` were -9.7% (inactive) and -13.2%.
For the molecule `CCCCN(CC)C(=O)CN(C)S(=O)(=O)c1cccc2nsnc12`, the inhibition was -1.2% (inactive). The inhibition under setting [1] amounted to -4.3%.
Taken in the same sequence, the figures for `CCCCN=C(N)/C(C(=O)OCC)=C(\O)c1ccc(OC)cc1` were 0.5% (inactive) and 11.9%.
On the same counts, the results for `COc1ccc(N2CCN(CCNC(=O)CCN3C(=O)COc4ccccc43)CC2)cc1` are -0.3% (inactive) and 5.4%.
On the same counts, the results for `CCOc1ccc(CNC(=O)C2CCC(=O)N2C2CCCC2)cc1OC` (centres undefined) are 3.8% (inactive) and 11.6%.
As for `O=C(CN1CCN(S(=O)(=O)c2ccc(F)cc2)CC1)Nc1ccccc1F`, the inhibition is 11.5% (inactive). For the same molecule, under setting [1], the inhibition came to 16.5%.
In the case of `COc1cccc(N2CCN(C(=O)C3CCCN(S(=O)(=O)c4cnc[nH]4)C3)CC2)c1` (centres undefined), the inhibition is -1.3% (inactive). Also, under setting [1], the inhibition came out at -0.6%.
On the same counts, the results for `O=C(NCCc1ccccn1)c1ccc(COc2ccccc2)o1` are -0.4% (inactive) and -1.9%.
`Cc1ccc(C)c(N2CCN(C(=O)CCc3nc4ccccc4[nH]3)CC2)c1`: the inhibition was 5.3% (inactive). For the same molecule, the inhibition under setting [1] is 36.1%.
On the same counts, the results for `CCCNC(=O)Nc1ccccc1C(=O)Nc1ccc(OC)cc1` are 1.7% (inactive) and 13.6%.
Taken in the same sequence, the figures for `O=C(NCc1ccc2c(c1)OCO2)C1CCCN(S(=O)(=O)c2cccs2)C1` (centres undefined) were 16.2% (inactive) and 44.2%.
With `Clc1ccc(Cc2nn3c(-c4ccncc4)nnc3s2)cc1`, the inhibition is 0.3% (inactive). Moreover, the inhibition under setting [1] turned out to be 5.4%.
Taken in the same sequence, the figures for `CCN(CC)C(=O)CCC(=O)Nc1ccc(C(=O)OC)cc1` were 0.7% (inactive) and 0%.
On the same counts, the results for `CS(=O)(=O)NCc1ccc(C(=O)NCc2ccccc2)cc1` are -0.2% (inactive) and -1.2%.
On the same counts, the results for `O=C(NC1=NCCS1)[C@H](Cc1ccccc1)N1C(=O)c2ccccc2C1=O` are -2% (inactive) and -7.9%.
Turning to `O=C(NCc1ccco1)C1CCCN(S(=O)(=O)c2cnc[nH]2)C1` (centres undefined), the inhibition was 3.6% (inactive). The inhibition under setting [1] came out at 9.1%.

For orientation: inhibition means the drop in the measured response relative to a control, in per cent.
